High-throughput results (PubChem)
PABP1 MLLE inh = inhibitors of PABP1 MLLE–PAM2 peptide binding, primary screen, biochemical, fluorescence polarization, FITC-PAM2, GST-MLLE | 0.36% of 360,000 active | AID 588489, 2011 | inhibition, % at 20 µM | Polyadenylate-binding protein 1 (Homo sapiens), P11940; in the data active = inhibition above about 35%, passing the limit was not always enough
PABP FP inh = PABP poly(A) RNA binding inhibitors, primary screen, biochemical, fluorescence polarization, uHTS; Polyadenylate-binding protein 1 (Homo sapiens), P11940; calls only at 35 µM; 1% of 290,000 active; AID 2014, 2009;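 note: calls also rest on retests at 20 µM and on dose response follow-up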
eIF4H FP inh = human eIF4H binding inhibitors, primary screen, translation initiation inhibitor project, biochemical, uHTS, fluorescence polarization; Eukaryotic translation initiation factor 4H (Homo sapiens), Q15056; eIF4H fluorescence polarization binding assay; inhibition, % at 35 µM; 0.94% of 290,000 active;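 note: calls also rest on retests at 20 µM and on dose response follow-up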
eIF4E-4G inh = eIF4E–eIF4G protein interaction inhibitors, primary screen, biochemical, uHTS, TR-FRET, eIF4GI fragment. TR-FRET eIF4E-eIF4GI(517-606) binding, 2 h. inhibition, % at 21.7 µM. 0.37% of 220,000 active;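 active = inhibition above about 30%, limit read from the data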
14-3-3 Bad inh = inhibitors of 14-3-3 zeta/Bad binding, primary screen, biochemical, TR-FRET, bovine 14-3-3 zeta; TR-FRET 14-3-3zeta/Dy647-pBad peptide displacement, 1 h; inhibition, % at 21.7 µM; 0.71% of 220,000 active; AID 781, 2007;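 active = inhibition above about 70%, limit read from the data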
Target sequence (P63103 whole entry, looked up): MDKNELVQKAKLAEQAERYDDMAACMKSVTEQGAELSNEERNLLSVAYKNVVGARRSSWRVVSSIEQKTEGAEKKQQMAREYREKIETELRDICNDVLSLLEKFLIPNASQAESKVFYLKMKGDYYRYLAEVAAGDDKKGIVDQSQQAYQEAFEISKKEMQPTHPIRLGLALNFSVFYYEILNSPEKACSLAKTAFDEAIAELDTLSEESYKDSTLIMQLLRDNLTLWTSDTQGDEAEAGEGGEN
Numbers stand for hits; i = inactive; ? = inconclusive; nt = not tested or not shown; + = active, no number; [ ] = dose if it differs, or a comment. A selection: hits, their analogues and other compounds. The true share with any hit is near 1.9%. Unless noted, the rule behind the calls is not given here.

SMILES	PABP1 MLLE inh	PABP FP inh	eIF4H FP inh	eIF4E-4G inh	14-3-3 Bad inh
CC(=NNC(=O)c1ccncc1)c1cccc(Cl)c1	i	nt	nt	nt	nt
O=C(NCc1ccccc1)/C(=C\c1cccc([N+](=O)[O-])c1)NC(=O)c1ccco1	i	nt	nt	nt	nt
COc1ccccc1N1CCN(C2CCN(C(=O)COc3ccccc3)CC2)CC1	i	i	i	i	i
O=C(CSc1nnc(-c2ccc(F)cc2)o1)c1ccc2c(c1)OCCO2	i	i	i	i	i
COC(=O)c1c(C)[nH]c(C(=O)COC(=O)CCNS(=O)(=O)c2cccc(C(F)(F)F)c2)c1C	i	nt	nt	nt	nt
N#C/C(=C\c1cn(CC(=O)N2CCCC2)c2ccccc12)C(=O)NCc1ccc2c(c1)OCO2	i	i	i	i	i
COC(=O)C1=C(C)NC(=O)C1(Nc1ccc(Cl)cn1)C(F)(F)F (centres undefined)	i	i	i	35[fluorescence artefact?]	i
Cc1ccc(C(=O)N/C(=C/c2ccco2)C(=O)O)cc1	i	+	87	i	i
C#CCOCCOCCOCCNc1nc(N2CCN(C(=O)Cn3cc(CCCN=C(N)N)nn3)CC2)nc(N2CCN(C(=O)[C@H]([C@@H](C)CC)n3cc(CCCN=C(N)N)nn3)CC2)n1	nt	i	i	i	86
CC1=CC(C#N)(C#N)C(C#N)(C#N)C(c2ccccc2)N1 (centres undefined)	nt	+	102	i	i
O=C(N/N=C/c1ccncc1)c1cc([N+](=O)[O-])cc([N+](=O)[O-])c1O	i	i	76	i	89
Cc1cc(NCC2CCCO2)n2c(nc3ccccc32)c1C#N (centres undefined)	i	+	60.6	i	i
Cc1ccc(NC(=O)c2cc3c(=O)oc4ccc(C)cc4c3s2)nc1	nt	i	i	i	78
O=C(Cc1ccccc1)Nn1cnc2ccccc21	i	i	i	i	78.0
O=C(COC(=O)C1CC2C=CC1C2)NCc1ccco1 (centres undefined)	i	+	93	i	i
COc1cccc(CN2CCCC(C(=O)Nc3ccc(-c4cscn4)cc3)C2)c1 (centres undefined)	i	i	i	nt	nt
CCOC(=O)CSc1ncnc2c1cnn2-c1ccc(Cl)cc1	i	i	i	i	85
CN(C)CCCNc1cc(O)c2ncccc2c1	41	nt	nt	nt	nt
Oc1ccc(/C=N/Nc2ccc(Cl)nn2)c(O)c1O	i	+	80	nt	nt
CCCCNC(=O)c1cc2c(=O)n3cccc(C)c3nc2n1C	nt	i	i	nt	nt
CC(/C=N/n1c(-c2ccccc2)n[nH]c1=S)=C\c1ccco1	i	i	i	i	i
COc1cc2cc(C(c3nnnn3C3CCCCC3)N(C)C3CCCCC3)c(=O)[nH]c2cc1OC (centres undefined)	i	i	i	i	i
Cc1cc(C(N)=O)nn1-c1c(Cl)cc(Cl)cc1Cl	i	i	i	i	i
COC(=O)CCCC1=CC2=CC(=O)C(C)(OC(=O)c3cccs3)C(=O)C2=CN1c1ccc(OC)cc1 (centres undefined)	i	+	i	i	i
Cc1ccc(-c2nc(NCc3ccco3)c3ccccc3n2)cc1	i	i	i	i	i
SMILES	PABP1 MLLE inh	PABP FP inh	eIF4H FP inh	eIF4E-4G inh	14-3-3 Bad inh
CCOc1ccc(-c2nnc(SCC(=O)Nc3ccc4c(c3)c3ccccc3n4CC)n2N)cc1	i	i	i	i	73.3
O=C(NC(=S)Nc1ccccc1[N+](=O)[O-])c1ccccc1Cl	i	i	i	i	i
O=C(NCc1ccc(F)cc1)c1cc(C2CCCCN2S(=O)(=O)c2cccc3cccnc23)on1 (centres undefined)	i	nt	nt	nt	nt
Cc1ccc(C(=O)N2CCCCC2)cc1S(=O)(=O)N1CCOCC1	i	i	i	nt	nt
CCCCN(C(=S)NC(=O)c1ccccc1)c1c(N)n(Cc2ccccc2)c(=O)[nH]c1=O	37	i	i	i	i
COc1ccc(C(=O)CC(=O)C(=O)Nc2ccc([N+](=O)[O-])cc2C)cc1	i	i	i	nt	nt
COc1cccc(/C=N/NC(=O)c2ccncc2)c1OC(=O)c1ccc(Br)cc1	59	?	?	nt	nt
COC(=O)C(C(=O)OC)c1ncccc1[N+](=O)[O-]	i	i	i	i	85.4
CCC(=O)/C=C1/Sc2ccc(OC)cc2N1CC	i	i	i	i	i
O=C(O)CNC(=O)CC1S/C(=N/N=C2\CSC(=O)N2)NC1=O (centres undefined)	42	i	i	i	i
CC(OC(=O)C1CCN(S(=O)(=O)c2ccc(C(C)(C)C)cc2)CC1)C(=O)N(C)C1CCCCC1 (centres undefined)	i	nt	nt	nt	nt
CC(C(=O)NC1C(=O)N2C(C(=O)O)=C(CSc3nnnn3C)CSC12)n1cc(Cl)cn1 (centres undefined)	43	i	i	i	i
COC(=O)c1c(-c2ccco2)csc1NC(=O)C1CC=CCC1C(=O)O (centres undefined)	i	+	84.7	i	i
CCn1c(-c2nn(-c3ccc(C)cc3)ccc2=O)n[nH]c1=S	i	i	i	i	88
O=C(Nc1ccc2c(c1)nc1n2CCSC1)c1ccco1	i	i	72	i	i
Cc1ccc2c(c1)NC(c1cccs1)C1=C(CC(C)(C)CC1=O)N2 (centres undefined)	i	+	85.7	i	i
COC(=O)C1=CO[C@@H](O[C@@H]2OC(CO)[C@@H](O)[C@@H](O)[C@@H]2O)C2C1CC[C@]2(C)O (some centres undefined)	i	nt	nt	nt	nt
Cc1c(N)c(C(C)(C)C)cc(C(C)(C)C)c1[N+](=O)[O-]	i	i	i	i	i
CCOC(=O)/C(=C\c1ccc(C)cc1)NC(=O)c1ccccc1	i	+	78	i	i
CSc1cccc(NC(=S)N2CCC(N(C)C3CCCC3)CC2)c1	i	+	2.1	i	i
Cc1cccc(C)c1NC(=O)CNC(=O)CNC(=O)c1ccc2c(c1)OCO2	i	nt	nt	nt	nt
O=C(NCCO)Nc1ccc2nc(-c3ccco3)c(-c3ccco3)nc2c1	nt	?	?	61.7	79.7
COc1cccc(/C=C2\SC(=S)N(CCCC(=O)Nc3cc(C)on3)C2=O)c1	i	+	?	nt	nt
COc1ccc(CCNC(=O)COC(=O)/C=C/c2ccc(OC)cc2OC)cc1	i	nt	nt	nt	nt
CSc1nc(SCCO)c2sc3nc(-c4ccco4)c4c(c3c2n1)CC(C)(C)OC4	i	+	i	i	i
Nc1ccc(S(=O)(=O)N2CCCc3ccccc32)cc1	i	i	i	62	i
O=C(O)c1ccc(Cl)c2c1C1C=CCC1C(c1ccccn1)N2 (centres undefined)	nt	+	100	i	i
COc1cc(/C=c2\sc3n(c2=O)CCCN=3)ccc1O	i	i	i	i	i
